Test results as given in PubChem BioAssay AID393 (SGCOxCompounds, 2006).
Active and inactive are the calls of the source. How the calls were made is not given here.

Molecular target: Serine/threonine-protein kinase pim-1 (Homo sapiens) (UniProt P11309)
Assay: compound-induced PIM1 thermal stabilization – biophysical, human, melting temperature shift (AID 393)
Details: Thermal shift assay, active compounds read high; at 10 µM, protein 2 µM, buffer 10 mM PIPES, pH 6.5, NaCl 150 mM unless noted

Serine/threonine-protein kinase pim-1 (Homo sapiens), sequence (P11309 whole entry, looked up): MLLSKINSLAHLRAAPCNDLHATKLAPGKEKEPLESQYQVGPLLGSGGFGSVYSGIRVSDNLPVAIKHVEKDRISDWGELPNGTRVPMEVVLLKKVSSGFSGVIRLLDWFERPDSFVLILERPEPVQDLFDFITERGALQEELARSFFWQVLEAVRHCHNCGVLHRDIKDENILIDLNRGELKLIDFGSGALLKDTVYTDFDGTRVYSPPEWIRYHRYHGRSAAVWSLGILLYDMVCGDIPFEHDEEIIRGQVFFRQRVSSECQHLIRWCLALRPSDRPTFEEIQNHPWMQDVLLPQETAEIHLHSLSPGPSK

Tm shift, active:
c1ccc(-c2cnc3ccc(NCc4ccco4)nn23)cc1 3.07 Celsius [at 5 µM, protein 1 µM, buffer 10 mM HEPES]
Oc1cc(O)cc(/C=C/c2ccc(O)c(O)c2)c1 3.2 Celsius [at 10 µM, protein 2 µM, buffer 10 mM Na Citrate, pH 6.5, NaCl 150 mM]
CCN1/C(=C/C(C)=O)Sc2ccc(OC)cc21 6.4 Celsius [at 10 µM, protein 2 µM, buffer 10 mM Na Citrate, pH 6.5, NaCl 150 mM]
O=c1[nH]c2ncc(-c3cccnc3)nc2n1C1CCCC1 3.12 Celsius [at 10 µM, protein 2 µM, buffer 25 mM HEPES, pH 7.5, NaCl 250 mM]
Fc1ccc(CNc2ccc3ncc(-c4ccco4)n3n2)cc1 6.35 Celsius [at 5 µM, protein 1 µM, buffer 10 mM HEPES]
Cc1ccc2c(c1)=C(c1[nH]c(=S)[nH]c1O)C(=O)N=2 6.4 Celsius
O=c1[nH]cnc2c1oc1ccc(Cl)cc12 3.41 Celsius
CC(=O)c1cccc(-c2cnc3ccc(N[C@H](CO)C(C)C)nn23)c1 7.4 Celsius
Clc1cccc(Nc2ccn3ncc(-c4cccnc4)c3n2)c1 3.08 Celsius [at 10 µM, protein 2 µM, buffer 25 mM HEPES, pH 7.5, NaCl 250 mM]
COCCNc1ccc2ncc(-c3cccc(C(C)=O)c3)n2n1 4.92 Celsius
CC(C)[C@@H](CO)Nc1ccc2ncc(-c3ccc(C#N)cc3)n2n1 4.53 Celsius
Brc1c(Br)c(Br)c2n[nH]nc2c1Br 4.6 Celsius [at 10 µM, protein 2 µM, buffer 10 mM Na Citrate, pH 6.5, NaCl 150 mM]
NCCNc1ncc(C(N)=O)c(Nc2cccc(C(F)(F)F)c2)n1 5.5 Celsius [at 10 µM, protein 2 µM, buffer 10 mM Na Citrate, pH 6.5, NaCl 150 mM]
Nc1ccc(-c2cnn3ccc(Nc4cccc(Cl)c4)nc23)cc1 6.84 Celsius
O=S(=O)(c1cccc2c(Cl)cccc12)N1CCCNCC1 3.27 Celsius [at 10 µM, protein 3 µM, buffer 10 mM HEPES]
CC(=O)Nc1cccc(-c2cnc3ccc(N[C@H](CO)C(C)C)nn23)c1 4.84 Celsius
CC(=O)c1cccc(-c2cnc3ccc(NCC4CC4)nn23)c1 6.41 Celsius [at 5 µM, protein 1 µM, buffer 10 mM HEPES]
CCN(CC)CCNC(=O)c1c(C)[nH]c(/C=C2\C(=O)Nc3ccc(Cl)cc32)c1C 3.2 Celsius [at 10 µM, protein 2 µM, buffer 10 mM Na Citrate, pH 6.5, NaCl 150 mM]
O=c1cc(-c2ccc(O)cc2)oc2cc(O)cc(O)c12 3.4 Celsius [at 10 µM, protein 2 µM, buffer 10 mM Na Citrate, pH 6.5, NaCl 150 mM]
O=Nc1c(-c2c(O)[nH]c3ccc(S(O)(O)O)cc23)[nH]c2ccccc12 4.2 Celsius [at 10 µM, protein 2 µM, buffer 10 mM Na Citrate, pH 6.5, NaCl 150 mM]
c1ccc(-c2cnc3ccc(NCc4cccs4)nn23)cc1 5.81 Celsius [at 5 µM, protein 1 µM, buffer 10 mM HEPES]
O=C1NC(=O)C(c2cn(CCCn3ccnc3)c3ccccc23)=C1Nc1ccccc1 3.1 Celsius [at 10 µM, protein 2 µM, buffer 10 mM Na Citrate, pH 6.5, NaCl 150 mM]
FC(F)(F)Oc1cccc(-c2cnc3ccc(NC4CCOCC4)nn23)c1 9.75 Celsius
O=C1c2ccccc2-c2n[nH]c3cccc1c23 4.2 Celsius [at 10 µM, protein 2 µM, buffer 10 mM Na Citrate, pH 6.5, NaCl 150 mM]
Cc1cc(Br)c2c(c1)=C(c1[nH]c(=S)[nH]c1O)C(=O)N=2 4.68 Celsius
CCC(CO)Nc1ccc2ncc(-c3ccc(C(=O)O)cc3)n2n1 (stereo unspecified) 5.19 Celsius
FC(F)(F)Oc1cccc(-c2cnc3ccc(NCC4CC4)nn23)c1 7.73 Celsius
COc1cncc(-c2cnc3ccc(NC4CCOCC4)nn23)c1 3.31 Celsius
CCC(CO)Nc1ccc2ncc(-c3ccc(O)cc3)n2n1 (stereo unspecified) 6.96 Celsius
CCOc1c(Br)ccc2c1sc1nc[nH]c(=O)c12 3.5 Celsius
N#Cc1ccc(-c2cnc3ccc(NC4CCOCC4)nn23)cc1 5.36 Celsius
